Assay [1] can be described thus: qHTS assay to identify small molecule antagonists of the sonic hedgehog signaling (Shh) pathway (AID 1259369; calls by dose curve; also: nearly all actives have a fitted effect of over 45% in size; also: potency is read from the fitted curve at half-maximal effect). In short, it runs like this:
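Read-out is luminescence from a firefly luciferase gene controlled by the Gli1 response element, in 3T3Gli1-Luc cells pre-incubated 4hr then exposed to compounds and conditioned medium for 24hr.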
For orientation: qHTS replaces the single test concentration by a dilution series.

Assay [2] is described as follows: qHTS assay to identify small molecule agonists of the androgen receptor (AR) signaling pathway in the presence of an antagonist - cell viability counter screen (AID 1259379).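 Also: MDA-kb2 human breast cancer cells carrying an MMTV luciferase reporter; series mostly up to about 92 µM; nearly all actives have a fitted effect of over 25% in size.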 Summed up: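 Each compound was tested at 15 concentrations on MDA-kb2 cells in the presence of 3.0uM nilutamide. Viability was measured by CellTiter-Fluor fluorescence after a 16 hr incubation at 37C in a CO2-free atmosphere.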

The nature of assay [3]: qHTS assay to identify small molecule agonists of the estrogen receptor beta (ER-beta) signaling pathway - cell viability counter screen (AID 1259380). Also: nearly all actives have a fitted effect of over 30% in size. Also: potency is read from the fitted curve at half-maximal effect. Summed up: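 Compounds dissolved in DMSO were pin-transferred onto ER-beta-UAS-bla HEK293T cells that had settled 6 hr, and exposure ran 16 hr at 37C. Following the reporter read, CellTiter-Glo luminescence after 30 min at room temperature indicated cytotoxicity.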

Assay [4] in a line: qHTS assay to identify small molecule agonists or antagonists of the thyroid stimulating hormone receptor (TSHR) signaling pathway - wild type cell line counter screen (AID 1259384; calls by dose curve). In short, it runs like this:
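Wild-type HEK293 cells were plated 18 h at 37 C/5% CO2, pin-dosed with compound plus Ro20-1724 medium, held 30 min at room temperature, then given cAMP-d2 and anti-cAMP-cryptate; fluorescence was read after 1 h. Fifteen concentrations, triplicate.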

The target of assay [5] is Thyrotropin receptor (Homo sapiens) (UniProt P16473). Kind of assay: qHTS assay to identify small molecule antagonists of the thyroid stimulating hormone receptor (TSHR) signaling pathway (AID 1259385; calls by dose curve; also: nearly all actives have a fitted effect of over 20% in size). In short, it runs like this:
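TSHR-HEK293 cells were plated and held 18 h at 37C/5% CO2, then given compound plus Ro20-1724 and stimulated with TSH at 1.5 ng/mL final. After 30 min at room temperature, cAMP was detected with cAMP-d2/anti-cAMP-cryptate (1 h) by fluorescence.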

The target in assay [6] is Progesterone receptor (Homo sapiens) (UniProt P06401). The experiment in a line: qHTS assay to identify small molecule agonists of the progesterone receptor (PR) signaling pathway (AID 1346784; calls by dose curve; also: nearly all actives have a fitted effect of over 30% in size). In short, it runs like this:
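Agonist qHTS: compounds pinned onto 3,000 PR-UAS-bla HEK 293T cells per well in charcoal-stripped serum medium, 16hr at 37C, then beta-lactamase activity measured by LiveBLAzer FRET fluorescence after 2 hours at room temperature.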

A short description of assay [7]: qHTS assay to identify small molecule antagonists of the progesterone receptor (PR) signaling pathway - cell viability counter screen (AID 1346798). Also: series mostly up to about 92 µM; nearly all actives have a fitted effect of over 50% in size. In short, it runs like this: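 Cytotoxicity read as CellTiter-Glo luminescence (30 min, room temperature) in the same wells as the beta-lactamase readout. HEK293T PR-UAS-bla cells in charcoal-stripped 2% FBS received compound and R5020, then 16 h at 37C, 5% CO2.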

The nature of assay [8]: qHTS assay to identify small molecule agonists of the progesterone receptor (PR) signaling pathway - cell viability counter screen (AID 1346799; calls by dose curve; also: nearly all actives have a fitted effect of over 45% in size). Summed up:
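Cytotoxicity measured by CellTiter-Glo luminescence (30 min, RT) in the same wells as the PR beta-lactamase agonist read. Those HEK293T cells had 16 h compound treatment at 37 C in 2% charcoal-stripped FBS medium.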

Assay [9] is described as follows: qHTS assay to identify small molecule antagonists of the TGF-beta/Smad signaling pathway - cell viability counter screen (AID 1346824). Also: nearly all actives have a fitted effect of over 50% in size. Summed up: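 SBE-bla HEK 293T cells were plated overnight at 37 C, then given compounds in DMSO plus TGF-beta1 (added as 0.25 ng/mL solution) for 5 hr. After the bla read, CellTiter-Glo was added to the same wells and luminescence read after 30 min at room temperature.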

The nature of assay [10]: qHTS assay to identify small molecule agonists of the TGF-beta/Smad signaling pathway - cell viability counter screen (AID 1346829). Also: top concentration of the series differs between compounds; nearly all actives have a fitted effect of over 45% in size. In short, it runs like this: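 Luminescence from CellTiter-Glo, read after a 30 min room-temperature incubation, gives cell viability of SBE-bla HEK 293T cells treated 5 hr with compounds at 37 C.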
Assay [11] is described as follows: qHTS assay to identify small molecule agonists of the TGF-beta/Smad signaling pathway (AID 1346859; active = well fitted activation curve with a large enough effect in the signal ratio in the repeat runs, not every such curve was filed as active; the % refers to the signal ratio; also: series mostly up to about 77 µM). Summed up: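 Fluorescence (ex 405 nm; em 460 and 530 nm) was read 2 h after LiveBLAzer FRET substrate at RT. The preceding compound treatment of overnight-plated SBE-bla HEK293T cells lasted 5 h at 37 C.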
The target of assay [12] is Thyrotropin-releasing hormone receptor (Homo sapiens) (UniProt P34981). The experiment in a line: qHTS assay to identify small molecule antagonists of the thyrotropin-releasing hormone receptor (TRHR) signaling pathway (AID 1346877; active = well fitted inhibition curve with a large enough effect in the repeat runs, not every such curve was filed as active; also: series mostly up to about 51 µM). Summed up: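 Calcium signal in dye-loaded TRHR/HEK293 cells; compounds added 5 min before TRH (1 nM final); fluorescence monitored 3 min at 1 s steps.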
Sequence of Thyrotropin-releasing hormone receptor (Homo sapiens) (P34981 whole entry, looked up): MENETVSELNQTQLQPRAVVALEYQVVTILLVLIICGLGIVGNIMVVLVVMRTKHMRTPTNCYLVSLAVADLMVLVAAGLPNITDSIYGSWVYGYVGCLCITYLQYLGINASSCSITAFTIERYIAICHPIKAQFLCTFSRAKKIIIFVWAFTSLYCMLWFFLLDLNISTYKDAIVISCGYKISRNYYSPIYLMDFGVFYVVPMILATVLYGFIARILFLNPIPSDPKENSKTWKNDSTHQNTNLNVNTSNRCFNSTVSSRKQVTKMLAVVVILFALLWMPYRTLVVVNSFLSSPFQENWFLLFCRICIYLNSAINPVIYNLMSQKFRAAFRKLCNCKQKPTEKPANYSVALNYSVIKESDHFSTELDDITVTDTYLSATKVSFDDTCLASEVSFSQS

Assay [13] shares this target. Kind of assay: qHTS assay to identify small molecule agonists of the thyrotropin-releasing hormone receptor (TRHR) signaling pathway (AID 1346891; calls by dose curve; also: series mostly up to about 58 µM). Summed up:
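Agonist-mode intracellular calcium readout: kinetic fluorescence over 3 min at 1 s intervals after compound addition to TRHR-HEK293 cells (18 h seeded, 2 h dye-loaded at 37 C). Fifteen concentrations, triplicates.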

Assay [14] in a line: qHTS assay to identify small molecule antagonists of the estrogen receptor beta (ER-beta) signaling pathway - cell viability counter screen (AID 1259382). Also: series mostly up to about 92 µM; nearly all actives have a fitted effect of over 55% in size. Summed up: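 CellTiter-Glo ATP luminescence measured after the LiveBLAzer read in the same wells; ER-beta-UAS-bla HEK293T cells, 16 hr compound treatment with 1nM 17-beta-estradiol agonist at 37C, 5% CO2.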
The nature of assay [15]: qHTS assay to identify small molecule agonists of the estrogen receptor alpha (ER-alpha) signaling pathway in the presence of an antagonist - cell viability counter screen (AID 1259386).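 Also: series mostly up to about 92 µM; cells exposed to compounds for 22 h at 37 °C before the viability read; nearly all actives have a fitted effect of over 30% in size.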 Summed up:
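Using estrogen-depleted VM7Luc4E2 cells, the 15-concentration compound series was applied together with 10.0nM ICI-182,780 and incubated 22hr at 37C/5% CO2. Cell viability was then scored by CellTiter-Fluor.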

Assay [16] concerns the target Progesterone receptor (Homo sapiens) (UniProt P06401). Kind of assay: qHTS assay to identify small molecule antagonists of the progesterone receptor (PR) signaling pathway (AID 1346795; active = well fitted inhibition curve with a large enough effect in the signal ratio in the repeat runs, not every such curve was filed as active; the % refers to the signal ratio). In short, it runs like this:
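Antagonist mode with agonist R5020 at 1 nM final and 16 hr incubation at 37C. Reporter was beta-lactamase driven by UAS in HEK293T (PR-UAS-bla), 2% charcoal-stripped serum; signal from LiveBLAzer FRET substrate, 2 hr at room temperature.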

In assay [17] the target is Estrogen receptor beta (Homo sapiens) (UniProt Q92731). Kind of assay: qHTS assay to identify small molecule agonists of the estrogen receptor beta (ER-beta) signaling pathway (AID 1259377; active = well fitted activation curve with a large enough effect in the signal ratio in the repeat runs, not every such curve was filed as active; the % refers to the signal ratio). In short, it runs like this:
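Ratiometric beta-lactamase FRET read-out came after 2 h substrate loading at room temperature. It followed 16 h compound treatment at 37C of GripTite HEK293T cells carrying a UAS-bla reporter, plated in 2% charcoal-stripped FBS medium.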

Assay [18] shares this target. The experiment in a line: qHTS assay to identify small molecule antagonists of the estrogen receptor beta (ER-beta) signaling pathway (AID 1259378; active = well fitted inhibition curve with a large enough effect in the signal ratio in the repeat runs, not every such curve was filed as active; the % refers to the signal ratio). In short, it runs like this:
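ER-beta-UAS-bla HEK293T (GripTite) cells in 2% charcoal-stripped FBS medium were preincubated 6 hr at 37C, dosed with compound, then stimulated with 1 nM E2 (final) for 16 hr; beta-lactamase reporter read by B/G FRET fluorescence after 2 hr substrate loading.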

In assay [19] the target is Estrogen receptor (Homo sapiens) (UniProt P03372). The experiment in a line: qHTS assay to identify small molecule agonists of the estrogen receptor alpha (ER-alpha) signaling pathway in the presence of an antagonist (AID 1259383; calls by dose curve; also: top concentration of the series differs between compounds; nearly all actives have a fitted effect of over 15% in size). Summed up: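 Luminescent ERE-luciferase reporter, VM7Luc4E2 cells (endogenous ER-alpha); 10.0nM ICI-182,780 final; 15-point compound titration; 22hr at 37C; ONE-Glo, 30min RT.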
Sequence of Estrogen receptor (Homo sapiens) (P03372 whole entry, looked up): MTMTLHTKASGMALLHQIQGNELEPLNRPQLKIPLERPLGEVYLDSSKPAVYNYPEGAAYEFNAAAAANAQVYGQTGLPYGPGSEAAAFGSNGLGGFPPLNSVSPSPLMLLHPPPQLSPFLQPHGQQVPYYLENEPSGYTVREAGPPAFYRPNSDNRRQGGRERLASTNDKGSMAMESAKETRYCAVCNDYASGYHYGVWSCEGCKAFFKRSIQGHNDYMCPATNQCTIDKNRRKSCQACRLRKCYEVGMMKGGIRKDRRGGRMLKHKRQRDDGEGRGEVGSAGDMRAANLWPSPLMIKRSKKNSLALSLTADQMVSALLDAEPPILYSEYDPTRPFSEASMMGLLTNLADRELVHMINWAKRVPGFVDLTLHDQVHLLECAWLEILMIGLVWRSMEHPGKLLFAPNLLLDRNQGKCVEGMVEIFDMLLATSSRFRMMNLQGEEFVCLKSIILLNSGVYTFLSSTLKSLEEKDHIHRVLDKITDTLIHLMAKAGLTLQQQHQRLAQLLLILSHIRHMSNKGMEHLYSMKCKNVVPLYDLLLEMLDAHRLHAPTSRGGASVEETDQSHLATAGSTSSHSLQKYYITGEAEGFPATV

For assay [20], the target named is Androgen receptor (Homo sapiens) (UniProt P10275). The experiment in a line: qHTS assay to identify small molecule agonists of the androgen receptor (AR) signaling pathway in the presence of an antagonist (AID 1259381; calls by dose curve; also: nearly all actives have a fitted effect of over 15% in size). Summed up:
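Plated MDA-kb2 cells (3,000/well) were pre-incubated 5hr, given nilutamide (3.0uM final) or buffer, then dosed with compounds in DMSO at 15 concentrations. Luciferase activity was quantified by luminescence after 16hr at 37C.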

Where “and” joins values, the source holds several entries; their conditions need not be identical. Equal entries are not always repeated. Unmarked numbers belong to inactive results. Inconclusive results are not listed. Calls of active or inactive are those of the source. Unless noted, calls follow the shape of the dose curve; as a rule, active = well fitted curve in the direction sought with a large enough effect in the repeat runs; inconclusive = weak or mixed curves; inactive = no such curve, though single readings can be large; an effect the other way counts as inactive or inconclusive.

Sequence of Thyrotropin receptor (Homo sapiens) (P16473 whole entry, looked up): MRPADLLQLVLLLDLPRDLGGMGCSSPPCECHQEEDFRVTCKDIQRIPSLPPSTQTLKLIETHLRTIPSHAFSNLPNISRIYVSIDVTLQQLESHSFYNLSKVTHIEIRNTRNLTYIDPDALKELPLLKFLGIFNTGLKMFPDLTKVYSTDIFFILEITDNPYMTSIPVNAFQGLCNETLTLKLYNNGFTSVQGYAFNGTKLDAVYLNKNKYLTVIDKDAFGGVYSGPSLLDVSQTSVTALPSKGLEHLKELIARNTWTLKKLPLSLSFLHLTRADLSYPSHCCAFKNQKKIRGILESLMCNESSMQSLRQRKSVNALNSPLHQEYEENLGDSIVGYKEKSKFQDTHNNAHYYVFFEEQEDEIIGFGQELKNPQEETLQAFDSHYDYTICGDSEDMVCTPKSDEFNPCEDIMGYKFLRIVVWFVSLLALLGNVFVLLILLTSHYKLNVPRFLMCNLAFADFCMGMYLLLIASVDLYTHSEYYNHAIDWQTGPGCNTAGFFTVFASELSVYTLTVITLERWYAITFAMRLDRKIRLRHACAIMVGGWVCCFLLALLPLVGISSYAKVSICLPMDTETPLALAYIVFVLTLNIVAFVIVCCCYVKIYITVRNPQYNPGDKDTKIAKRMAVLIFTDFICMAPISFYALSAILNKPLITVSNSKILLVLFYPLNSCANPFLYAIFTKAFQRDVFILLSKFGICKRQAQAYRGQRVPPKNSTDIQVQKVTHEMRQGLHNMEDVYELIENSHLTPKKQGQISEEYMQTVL
Sequence of Progesterone receptor (Homo sapiens) (P06401 whole entry, looked up): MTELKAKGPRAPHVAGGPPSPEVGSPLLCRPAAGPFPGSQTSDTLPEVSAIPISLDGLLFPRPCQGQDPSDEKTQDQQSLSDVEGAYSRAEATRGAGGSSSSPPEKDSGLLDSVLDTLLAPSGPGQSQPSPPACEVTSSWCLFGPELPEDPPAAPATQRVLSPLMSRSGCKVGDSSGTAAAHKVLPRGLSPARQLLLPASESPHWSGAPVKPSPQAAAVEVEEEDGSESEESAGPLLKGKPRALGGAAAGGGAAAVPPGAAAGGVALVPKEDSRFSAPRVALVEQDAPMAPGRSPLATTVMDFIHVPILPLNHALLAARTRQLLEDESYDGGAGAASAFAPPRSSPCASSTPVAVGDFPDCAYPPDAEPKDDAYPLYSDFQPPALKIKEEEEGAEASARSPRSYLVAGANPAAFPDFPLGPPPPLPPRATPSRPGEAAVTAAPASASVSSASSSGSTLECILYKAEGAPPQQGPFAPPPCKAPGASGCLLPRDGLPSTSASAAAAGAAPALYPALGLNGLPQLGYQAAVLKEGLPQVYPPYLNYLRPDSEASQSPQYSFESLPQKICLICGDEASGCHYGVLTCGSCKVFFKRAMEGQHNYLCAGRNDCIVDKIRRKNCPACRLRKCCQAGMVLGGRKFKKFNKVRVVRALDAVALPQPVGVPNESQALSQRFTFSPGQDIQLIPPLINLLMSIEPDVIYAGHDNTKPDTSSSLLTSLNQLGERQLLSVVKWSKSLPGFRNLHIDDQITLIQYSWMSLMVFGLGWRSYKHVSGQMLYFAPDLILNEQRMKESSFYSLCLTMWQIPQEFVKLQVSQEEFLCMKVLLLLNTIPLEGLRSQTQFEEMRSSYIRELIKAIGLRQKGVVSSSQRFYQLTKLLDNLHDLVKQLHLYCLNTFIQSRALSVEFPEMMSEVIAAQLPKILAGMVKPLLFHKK
Sequence of Estrogen receptor beta (Homo sapiens) (Q92731 whole entry, looked up): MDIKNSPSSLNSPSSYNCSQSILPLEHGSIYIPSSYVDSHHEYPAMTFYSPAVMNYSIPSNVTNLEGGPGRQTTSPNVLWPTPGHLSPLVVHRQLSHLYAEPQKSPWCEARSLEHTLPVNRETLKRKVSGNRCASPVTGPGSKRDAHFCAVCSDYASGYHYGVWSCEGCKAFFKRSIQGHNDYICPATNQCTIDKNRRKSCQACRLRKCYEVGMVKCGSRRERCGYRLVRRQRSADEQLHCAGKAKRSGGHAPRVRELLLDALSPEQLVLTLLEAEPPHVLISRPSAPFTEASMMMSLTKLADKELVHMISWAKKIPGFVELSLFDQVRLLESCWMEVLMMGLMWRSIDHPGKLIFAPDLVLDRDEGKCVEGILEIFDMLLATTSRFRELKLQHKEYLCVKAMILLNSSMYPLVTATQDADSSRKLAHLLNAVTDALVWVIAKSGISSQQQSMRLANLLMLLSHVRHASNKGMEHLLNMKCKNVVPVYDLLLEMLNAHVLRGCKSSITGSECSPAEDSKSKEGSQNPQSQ
Sequence of Androgen receptor (Homo sapiens) (P10275 whole entry, looked up): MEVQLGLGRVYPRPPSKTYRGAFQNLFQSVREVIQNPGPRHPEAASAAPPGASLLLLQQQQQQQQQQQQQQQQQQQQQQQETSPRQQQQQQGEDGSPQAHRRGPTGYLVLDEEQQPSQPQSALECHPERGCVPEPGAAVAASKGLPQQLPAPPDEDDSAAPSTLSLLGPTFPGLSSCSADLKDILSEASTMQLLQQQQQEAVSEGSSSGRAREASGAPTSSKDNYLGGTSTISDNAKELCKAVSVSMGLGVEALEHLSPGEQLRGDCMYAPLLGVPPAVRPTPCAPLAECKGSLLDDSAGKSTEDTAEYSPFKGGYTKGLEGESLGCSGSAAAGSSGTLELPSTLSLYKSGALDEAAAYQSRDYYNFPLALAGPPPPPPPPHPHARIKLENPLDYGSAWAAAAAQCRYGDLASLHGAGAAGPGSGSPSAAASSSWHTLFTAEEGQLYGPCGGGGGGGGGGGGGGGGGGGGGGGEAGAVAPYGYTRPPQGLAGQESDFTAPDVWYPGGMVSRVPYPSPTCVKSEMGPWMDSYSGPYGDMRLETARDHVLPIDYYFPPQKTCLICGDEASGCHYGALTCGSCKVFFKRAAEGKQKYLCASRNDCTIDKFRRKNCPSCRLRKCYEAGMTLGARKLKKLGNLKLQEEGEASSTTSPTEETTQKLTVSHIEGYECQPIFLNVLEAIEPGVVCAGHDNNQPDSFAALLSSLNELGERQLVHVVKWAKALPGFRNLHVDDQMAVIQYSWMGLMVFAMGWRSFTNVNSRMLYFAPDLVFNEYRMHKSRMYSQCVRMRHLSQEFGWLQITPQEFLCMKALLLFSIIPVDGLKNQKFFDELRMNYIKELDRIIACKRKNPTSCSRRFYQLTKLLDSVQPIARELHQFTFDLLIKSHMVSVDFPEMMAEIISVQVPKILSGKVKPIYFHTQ

For `Nc1ccccc1C(=O)OCCc1ccccc1`, the Potency entry in assay [1], in [2], in assay [5], in assay [6], in assay [7] and in assay [8] was “inactive” each time. For the same molecule, the Potency result in assay [9], in assay [10] and in assay [12] was “inactive” throughout. Besides, the Potency in [3] was 9.73 µM (active) and 7.7 µM (active). Further, the outcome in assay [4], in [11] and in assay [13] was inactive.

With `CCOP(=O)(SC(C)CC)N1CCSC1=O` (configuration not stated), the Potency result in assay [1], in [2], in [3], in [14], in assay [5] and in assay [15] was “inactive” in each case. Moreover, the Potency result in [6], in assay [16], in assay [7], in assay [8], in assay [9] and in assay [10] was “inactive” in each case. In addition, the Potency entry in assay [12] is “inactive”. Further, the outcome in assay [4], in assay [11] and in assay [13] was inactive.

`CON(C)C(=O)Nc1ccc(Cl)cc1`: the Potency result in [17], in assay [18], in [2], in assay [3], in [14] and in assay [19] was “inactive” throughout. The Potency result in [5], in assay [15], in [6], in [8], in assay [9] and in assay [10] was “inactive” each time. The molecule was classed as inactive in assay [4] and in assay [11].

For the molecule `OCCSSCCO`, the Potency entry in assay [1], in assay [2], in assay [3], in assay [14], in assay [19] and in assay [15] was “inactive” in each case. The Potency result in assay [6], in [8], in assay [9], in assay [10] and in assay [12] was “inactive” throughout. Also, the call in [11] and in [13] was inactive.

In the case of `C=CCc1ccc(OC(=O)Cc2ccccc2)c(OC)c1`, the Potency result in assay [17], in assay [18], in assay [2], in [3], in assay [14] and in assay [15] was “inactive” in each case. Also, the Potency result in assay [6], in assay [16], in assay [7], in assay [8], in assay [9] and in assay [10] was “inactive” in each case. Further, in [12], the Potency result is “inactive”. In addition, the molecule was called inactive in assay [4], in [11] and in assay [13].

In the case of `CC(C)(C)OOC(C)(C)CCC(C)(C)OOC(C)(C)C`, the Potency result in assay [17], in assay [18], in assay [2], in assay [3], in [5] and in assay [16] was “inactive” in each case. For the same molecule, the Potency result in assay [7], in assay [8], in assay [9], in assay [10] and in assay [12] was “inactive” each time. The molecule was called inactive in assay [4], in [11] and in assay [13].

On to `N#CC1(N=NC2(C#N)CCCCC2)CCCCC1`, for which the Potency in [1] was 21.7 µM (active). The Potency result in assay [2], in [3], in [14], in [5], in [6] and in assay [7] was “inactive” each time. For the same molecule, the Potency entry in [8], in assay [9], in assay [10] and in [12] was “inactive” throughout. For the same molecule, the result in [4], in [11] and in [13] was inactive.

Regarding `FC(F)OC(F)(F)C(F)Cl` (configuration not stated), the Potency result in [17], in [18], in assay [2], in [3], in assay [20] and in assay [14] was “inactive” in each case. For the same molecule, the Potency entry in [5], in assay [6], in [16], in assay [7], in [8] and in assay [9] was “inactive” each time. The Potency entry in assay [10] and in assay [12] was “inactive” in each case. In addition, the outcome in assay [4], in assay [11] and in assay [13] was inactive.
